Measurements published in PubChem BioAssay.
Where “and” joins values, the source holds several entries; their conditions need not be identical. Identical values can stand only once. Records with an inconclusive call do not appear. For part of these data: Entries with a potency or affinity are not part of this list. Calls of active or inactive are those of the source.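 The calls were made as follows, unless noted: active = compounds killing one labelled cell type while sparing the other, by normalised counts and ratio limits, not self-fluorescent; inactive = the rest.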

Assays:
[1] = blockers of polyQ-driven CASP3 activation – cell-based (AID 1583); conditions: polyglutamine-induced caspase-3 activation, cell assay; stronger effect = higher value;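 tested at 10 µM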
[2] = yeast 75Q aggregation reduction – 75Q-TubU reporter (AID 1593); conditions: Yeast 75Q polyglutamine aggregation reporter
[3] = glutamate excitotoxicity neuroprotectants – cell-based, TUNEL DNA degradation staining, MNGlu (AID 1594; call rule not given here); conditions: motor neurons, glutamate-induced death, at 1 µM, stronger effect = higher value
[4] = restoration of touch response, mutant HTT neurons – whole organism, C. elegans mechanosensory neurons, N-terminal huntingtin (AID 1599); conditions: C. elegans polyQ-huntingtin mechanosensory neurons, stronger effect = higher value
[5] = blockers of cytochrome c efflux from mitochondria – biochemical, purified mitochondria (AID 1603); conditions: stronger effect = lower value;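 also: mouse liver mitochondria challenged with calcium chloride; signal normalized to the plate average as 100%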
[6] = polyglutamine aggregate formation blockers (AID 1604); conditions: polyglutamine-induced protein aggregation inhibition assay; stronger effect = higher value; tested at 2.5 µM
[7] = glutamate transport activators, MN-1 cells, MN-1 cell line (AID 1612); conditions: MN-1 motor neuron cells, stronger effect = higher value;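 also: tested at 1 µM final; 0% = mean of DMSO vehicle wells on each plate; positive means more glutamate uptake than control and negative means less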
[8] = GFP-Q80 aggregate reduction, neuronal-like cells, cell-based, NGF-treated PC12, GFPQ80 (AID 1614); conditions: PC12 NGF-treated GFP-polyQ80 inclusion reduction;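 also: lower means fewer inclusions and 0 means no inclusions at all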
[9] = 75Q-TubH aggregate inhibition, S. cerevisiae, yeast (AID 1616); conditions: S. cerevisiae 75Q-TubH polyglutamine aggregation suppression; stronger effect = higher value
[10] = P. berghei load reduction in hepatocytes – cell-based, HepG2, luciferase luminescence, HepG2 viability, primary screen (AID 624349; in the data active = parasite load remaining mostly below about 12%, no sharp cut-off; inactive = mostly above about 10%;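 also: 100% = mean of DMSO negative control wells on the same plate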); conditions: P. berghei liver stage in HepG2, luciferase luminescence, concentration not given here; parasite load remaining: stronger effect = lower value; viability: measured here: HepG2 viability without parasites
[11] = EMT-state selective cytotoxicity in co-culture – imaging, PC-3E GFP, TEM4-18 mCherry, primary screen (AID 1345086); conditions: PC-3E GFP / TEM4-18 mCherry co-culture, imaging cell counts, at 1 µM; for red/green cell ratio (normalised): actives lie on both sides, counts scaled to control wells, 1 = unselective;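 as to all read-outs here: cells exposed to compound for 72 h before imaging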;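 as to red/green cell ratio (normalised): normalised mesenchymal count divided by normalised epithelial count so high means epithelial killing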
[12] = viability loss with induced miR-34 in A549 – imaging, A549 dox-inducible miR-34, nuclei and caspase counts, primary screen (AID 1347080;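 active = compounds whose cell count with miR-34 switched on is under 0.7 times the count with it off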); conditions: A549 miR-34 inducible, Hoechst nuclei count, 48 h
[13] = biological target: Mitogen-activated protein kinase 7 (Homo sapiens) (UniProt Q13164); assay: Gal4-ERK5 driven luciferase induction – cell-based, HTS, primary screen (AID 1508626;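 active = luciferase signal above three times the same-plate solvent-only control wells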;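 also: luciferase driven by Gal4-ERK5 fusion binding five Gal4 sites before minimal TATA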); conditions: HeLa Gal4-ERK5 transactivation, 18 h, at 5 µM, stronger effect = higher value
[14] = biological target: NAD(+) hydrolase SARM1 (Homo sapiens) (UniProt Q6SZW1); assay: blocking NAD cleavage by SARM1 SAM-TIR – cell lysate, NAD-Glo luminescence (AID 1508614;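 active = compound whose remaining NAD level is above about 45 nM, limit read from the data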;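 also: higher remaining NAD means stronger inhibition of SARM1 NADase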); conditions: SAM-TIR HEK293T lysate NADase, at 1 µM, stronger effect = higher value
[15] = rescue of PC12 cells from polyQ htt toxicity – LDH release (AID 1610); conditions: PC12 mutant huntingtin toxicity, final LDH at 4 uM, stronger effect = lower value
[16] = compounds altering viability of human ES cells (AID 493140; call rule not given here;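 also: cells exposed to compounds for four days before counting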); conditions: human embryonic stem cell survival screen; stronger effect = higher value
[17] = measured here: epithelial PC-3E GFP cell survival
[18] = measured here: mesenchymal TEM4-18 mCherry cell survival
[19] = stronger effect = lower value, cell number ratio, induced over uninduced
[20] = measured here: relative caspase fold change +Dox/-Dox
[21] = measured here: total cells with miR-34 induction, stronger effect = lower value
[22] = measured here: total cells without miR-34 induction

NAD(+) hydrolase SARM1 (Homo sapiens), sequence (Q6SZW1 whole entry, looked up): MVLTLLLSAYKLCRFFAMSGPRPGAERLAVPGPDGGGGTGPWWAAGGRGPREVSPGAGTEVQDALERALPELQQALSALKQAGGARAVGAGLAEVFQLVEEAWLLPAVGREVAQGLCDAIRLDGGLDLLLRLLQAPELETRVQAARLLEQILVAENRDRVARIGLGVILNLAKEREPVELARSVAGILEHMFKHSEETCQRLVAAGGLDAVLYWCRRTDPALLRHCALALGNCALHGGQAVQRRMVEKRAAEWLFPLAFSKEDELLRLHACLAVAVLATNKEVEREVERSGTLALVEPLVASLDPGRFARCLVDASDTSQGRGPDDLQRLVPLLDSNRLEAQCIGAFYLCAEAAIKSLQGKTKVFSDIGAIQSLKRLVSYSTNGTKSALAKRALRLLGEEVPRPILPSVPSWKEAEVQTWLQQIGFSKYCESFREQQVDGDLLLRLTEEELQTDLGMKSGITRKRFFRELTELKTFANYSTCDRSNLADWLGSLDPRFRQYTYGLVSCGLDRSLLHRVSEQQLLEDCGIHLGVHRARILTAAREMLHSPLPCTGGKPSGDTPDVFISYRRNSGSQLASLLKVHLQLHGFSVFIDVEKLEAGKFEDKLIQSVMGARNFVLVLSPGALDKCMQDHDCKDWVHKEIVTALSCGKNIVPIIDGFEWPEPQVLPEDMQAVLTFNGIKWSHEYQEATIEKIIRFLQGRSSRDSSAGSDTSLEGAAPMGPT
Mitogen-activated protein kinase 7 (Homo sapiens), sequence (Q13164 whole entry, looked up, the tested form may be a part): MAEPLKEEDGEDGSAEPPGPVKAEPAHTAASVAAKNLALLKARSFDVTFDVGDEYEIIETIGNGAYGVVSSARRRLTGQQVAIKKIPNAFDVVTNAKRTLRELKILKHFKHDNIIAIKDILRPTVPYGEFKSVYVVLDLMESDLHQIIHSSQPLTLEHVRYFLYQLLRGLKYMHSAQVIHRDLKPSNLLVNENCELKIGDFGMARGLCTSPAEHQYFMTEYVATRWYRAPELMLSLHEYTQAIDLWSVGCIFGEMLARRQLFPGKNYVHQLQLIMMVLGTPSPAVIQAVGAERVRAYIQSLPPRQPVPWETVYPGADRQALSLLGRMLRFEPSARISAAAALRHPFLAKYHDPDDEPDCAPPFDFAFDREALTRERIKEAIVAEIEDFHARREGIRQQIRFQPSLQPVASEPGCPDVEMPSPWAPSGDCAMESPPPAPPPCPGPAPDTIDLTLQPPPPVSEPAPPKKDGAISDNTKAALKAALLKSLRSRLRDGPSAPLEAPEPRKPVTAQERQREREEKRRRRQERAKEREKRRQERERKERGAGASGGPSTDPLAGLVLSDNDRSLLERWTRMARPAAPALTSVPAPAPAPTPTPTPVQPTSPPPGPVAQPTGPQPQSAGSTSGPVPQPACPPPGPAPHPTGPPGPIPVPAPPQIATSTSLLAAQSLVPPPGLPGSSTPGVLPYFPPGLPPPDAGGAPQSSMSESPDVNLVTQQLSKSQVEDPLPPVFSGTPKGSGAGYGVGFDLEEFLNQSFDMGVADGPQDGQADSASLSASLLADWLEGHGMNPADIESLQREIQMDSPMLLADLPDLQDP

With `C[C@]12C=CC(=O)C=C1CCC1C2[C@@H](O)C[C@@]2(C)C1CC[C@]2(O)C(=O)CO` (stereo not given in full) the inhibition [1] was 12%, the score [2] was 1.21 and the protection [3] was 55% (active). For the same compound, the rescue above control [4] was 1.9, the cytochrome c release ratio [5] was 1.29 and the inhibition of aggregation [6] was 70.5%. The glutamate uptake change [7] was 9.97%, the inclusion score [8] was 2 and the aggregation suppression score [9] was 1.27. For the same compound, the parasite load remaining [10] was 115% (inactive) and 54.5% (inactive), the viability [10] was 73.3% and 82.9% and the red/green cell ratio (normalised) [11] was 1.37 (inactive). For the same compound, the normalised cell number [11, 17] was 1.03, the normalised cell number [11, 18] was 1.41 and the fold change [12, 19] was 0.848 (inactive). The fold change [12, 20] was 2.13, the cell count [12, 21] was 6630 and the cell count [12, 22] was 7820.

In the case of `CC(C)(CO)C(O)C(=O)NCCCO` (stereo not given), the parasite load remaining [10] is reported as 56.4% (inactive), the viability [10] is reported as 105% and the red/green cell ratio (normalised) [11] is reported as 1.08 (inactive) and 0.9 (inactive). The normalised cell number [11, 17] was 1.14 and 1.02, the normalised cell number [11, 18] was 1.23 and 0.92 and the fold change [12, 19] was 0.911 (inactive). It also gave a fold change [12, 20] of 4.72, a cell count [12, 21] of 11800 and a cell count [12, 22] of 13000. For the same compound, the luciferase signal [13] was 68 AU (inactive).

With `CC(=O)Oc1c(C)cccc1C(=O)O` the red/green cell ratio (normalised) [11] was 0.87 (inactive), the normalised cell number [11, 17] was 1.16 and the normalised cell number [11, 18] was 1. The fold change [12, 19] was 0.895 (inactive), the fold change [12, 20] was 0.783 and the cell count [12, 21] was 8780. For the same compound, the cell count [12, 22] was 9810, the remaining NAD [14] was 10 nM (inactive) and the luciferase signal [13] was 56 AU (inactive).

`CN[C@@H]1[C@H](OC2[C@H](O[C@H]3[C@H](O)[C@@H](O)[C@H](N=C(N)N)[C@@H](O)[C@@H]3N=C(N)N)O[C@@H](C)[C@]2(O)C=O)O[C@@H](CO)[C@H](O)[C@H]1O` (stereo not given in full) showed an inhibition [1] of 11%, a score [2] of 1.53 and a rescue above control [4] of 0.21. For the same compound, the cytochrome c release ratio [5] was 1.12, the inhibition of aggregation [6] was 65.1% and the normalised LDH release [15] was 0.965. The glutamate uptake change [7] was 10.8%, the inclusion score [8] was 1.5 and the aggregation suppression score [9] was 1.33. The parasite load remaining [10] was 83% (inactive) and 43.9% (inactive), the viability [10] was 71.2% and 98.6% and the red/green cell ratio (normalised) [11] was 1.2 (inactive). For the same compound, the normalised cell number [11, 17] was 1.02, the normalised cell number [11, 18] was 1.22 and the fold change [12, 19] was 0.885 (inactive). For the same compound, the fold change [12, 20] was 2.64, the cell count [12, 21] was 11600 and the cell count [12, 22] was 13100.

In the case of `CCOC(=O)Nc1nc2ccccc2[nH]1`, the parasite load remaining [10] is reported as 62.9% (inactive), the viability [10] is reported as 103% and the red/green cell ratio (normalised) [11] is reported as 1.08 (inactive). For the same compound, the normalised cell number [11, 17] was 0.9, the normalised cell number [11, 18] was 0.97 and the fold change [12, 19] was 0.84 (inactive). The fold change [12, 20] was 2.72, the cell count [12, 21] was 8540 and the cell count [12, 22] was 10200. The remaining NAD [14] was 10 nM (inactive) and the luciferase signal [13] was 88 AU (inactive).

With `CC(O)(CC(=O)O)CC(=O)O` the red/green cell ratio (normalised) [11] was 1.15 (inactive), the normalised cell number [11, 17] was 0.86 and the normalised cell number [11, 18] was 0.99. The fold change [12, 19] was 0.913 (inactive), the fold change [12, 20] was 1.16 and the cell count [12, 21] was 8220. The cell count [12, 22] was 9000 and the remaining NAD [14] was 10 nM (inactive).

With `COc1cc(/C=C/C(=O)N2CCC=CC2=O)cc(OC)c1OC` the survival [16] was 0.417 (inactive), the parasite load remaining [10] was -9.42% (inactive) and 36.9% (inactive) and the viability [10] was 36.5% and 76.3%. For the same compound, the red/green cell ratio (normalised) [11] was 1.8 (active), the normalised cell number [11, 17] was 0.39 and the normalised cell number [11, 18] was 0.7. The fold change [12, 19] was 0.965 (inactive), the fold change [12, 20] was 1.26 and the cell count [12, 21] was 3400. For the same compound, the cell count [12, 22] was 3530 and the luciferase signal [13] was 460 AU (active).

For `O=C(CNC(=O)c1ccc(Cl)cc1)NO`, the parasite load remaining [10] was 45.5% (inactive), the viability [10] was 106% and the red/green cell ratio (normalised) [11] was 0.95 (inactive). The normalised cell number [11, 17] was 1.13, the normalised cell number [11, 18] was 1.08 and the fold change [12, 19] was 0.961 (inactive). The fold change [12, 20] was 3.28, the cell count [12, 21] was 12100 and the cell count [12, 22] was 12600. The remaining NAD [14] was 10 nM (inactive) and the luciferase signal [13] was 60 AU (inactive).

With `Cc1nccnc1N1CCCCC1` the red/green cell ratio (normalised) [11] was 1.12 (inactive), the normalised cell number [11, 17] was 0.93 and the normalised cell number [11, 18] was 1.04. For the same compound, the fold change [12, 19] was 0.964 (inactive), the fold change [12, 20] was 0.767 and the cell count [12, 21] was 9440. The cell count [12, 22] was 9790 and the remaining NAD [14] was 10 nM (inactive).

In the case of `CC(O)CC(C)(C)O` (stereo not given), the red/green cell ratio (normalised) [11] is reported as 0.94 (inactive), the normalised cell number [11, 17] is reported as 1 and the normalised cell number [11, 18] is reported as 0.94. For the same compound, the fold change [12, 19] was 0.91 (inactive), the fold change [12, 20] was 0.891 and the cell count [12, 21] was 8730. For the same compound, the cell count [12, 22] was 9590 and the remaining NAD [14] was 10 nM (inactive).

In the case of `OC[C@H]1O[C@H](O[C@]2(CCl)O[C@H](CCl)[C@@H](O)[C@@H]2O)[C@H](O)[C@@H](O)[C@H]1Cl`, the parasite load remaining [10] is reported as 60.8% (inactive), the viability [10] is reported as 98.6% and the red/green cell ratio (normalised) [11] is reported as 0.96 (inactive). The normalised cell number [11, 17] was 1.1, the normalised cell number [11, 18] was 1.05 and the fold change [12, 19] was 0.909 (inactive). For the same compound, the fold change [12, 20] was 4.93, the cell count [12, 21] was 12300 and the cell count [12, 22] was 13500. For the same compound, the remaining NAD [14] was 10 nM (inactive) and the luciferase signal [13] was 68 AU (inactive).

In the case of `C[C@H]1CC2C3CCC4=CC(=O)C=C[C@]4(C)[C@@]3(F)[C@@H](O)C[C@]2(C)[C@@]1(O)C(=O)COP(=O)(O)O` (stereo not given in full), the red/green cell ratio (normalised) [11] is reported as 1.28 (inactive), the normalised cell number [11, 17] is reported as 1.37 and the normalised cell number [11, 18] is reported as 1.75. The fold change [12, 19] was 0.873 (inactive), the fold change [12, 20] was 1.02 and the cell count [12, 21] was 6310. The cell count [12, 22] was 7220 and the luciferase signal [13] was 92 AU (inactive).

In the case of `FC(F)(F)COCC(F)(F)F`, the parasite load remaining [10] is reported as 45.8% (inactive), the viability [10] is reported as 107% and the red/green cell ratio (normalised) [11] is reported as 0.7 (inactive). The normalised cell number [11, 17] was 1.25, the normalised cell number [11, 18] was 0.88 and the fold change [12, 19] was 0.879 (inactive). For the same compound, the fold change [12, 20] was 0.825, the cell count [12, 21] was 10400 and the cell count [12, 22] was 11900. For the same compound, the remaining NAD [14] was 10 nM (inactive) and the luciferase signal [13] was 60 AU (inactive).

For `CCCCC(CC)CCC(CC(C)C)OS(=O)(=O)O` (stereo not given), the red/green cell ratio (normalised) [11] was 0.93 (inactive), the normalised cell number [11, 17] was 1.15 and the normalised cell number [11, 18] was 1.07. For the same compound, the fold change [12, 19] was 0.913 (inactive), the fold change [12, 20] was 0.896 and the cell count [12, 21] was 8490. For the same compound, the cell count [12, 22] was 9300 and the remaining NAD [14] was 10 nM (inactive).

With `CN(C)[C@@H]1C(=O)C(C(=O)NCN2CCCC2)=C(O)[C@@]2(O)C(=O)C3=C(O)c4c(O)cccc4[C@@](C)(O)[C@H]3C[C@@H]12` the parasite load remaining [10] was 26.9% (inactive), the viability [10] was 99.8% and the red/green cell ratio (normalised) [11] was 0.9 (inactive). The normalised cell number [11, 17] was 1.09, the normalised cell number [11, 18] was 0.97 and the fold change [12, 19] was 0.855 (inactive). For the same compound, the fold change [12, 20] was 4.3, the cell count [12, 21] was 11700 and the cell count [12, 22] was 13600. The remaining NAD [14] was 10 nM (inactive) and the luciferase signal [13] was 112 AU (inactive).

In the case of `CC(=O)Nc1ccc(OC(C)=O)cc1`, the red/green cell ratio (normalised) [11] is reported as 0.87 (inactive), the normalised cell number [11, 17] is reported as 1.25 and the normalised cell number [11, 18] is reported as 1.09. The fold change [12, 19] was 0.883 (inactive), the fold change [12, 20] was 1.21 and the cell count [12, 21] was 8510. The cell count [12, 22] was 9640 and the remaining NAD [14] was 10 nM (inactive).

With `FC(F)(F)C(Cl)Br` (stereo not given) the parasite load remaining [10] was 24% (inactive), the viability [10] was 94.8% and the red/green cell ratio (normalised) [11] was 0.84 (inactive). The normalised cell number [11, 17] was 1.13, the normalised cell number [11, 18] was 0.95 and the fold change [12, 19] was 0.974 (inactive). The fold change [12, 20] was 2.12, the cell count [12, 21] was 12500 and the cell count [12, 22] was 12900. For the same compound, the remaining NAD [14] was 10 nM (inactive) and the luciferase signal [13] was 40 AU (inactive).
